Screening results (PubChem)
Only a selection was taken, and hits are over-represented in it overall.
TRb SRC2 PPI: inhibitors of human thyroid hormone receptor beta-SRC2 interaction; P10828; TRbeta-SRC2 peptide binding, fluorescence polarization; receptor liganded with 1 µM T3; Potency, µM (series often up to 106 µM), without a hit: top-dose activity change, negative = inhibition, hits mostly inhibitors; 280,000 tested, 0.065% active; AID 1469; active means well fitted inhibition curve with a large enough effect; inconclusive means small, poorly fitted or top-dose-only effect, or effect the other way;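 further: plate controls were bound peptide for no effect and peptide without receptor for full effect; nearly all actives have a fitted effect of over 50% in size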
Target sequence (P10828 whole entry, looked up): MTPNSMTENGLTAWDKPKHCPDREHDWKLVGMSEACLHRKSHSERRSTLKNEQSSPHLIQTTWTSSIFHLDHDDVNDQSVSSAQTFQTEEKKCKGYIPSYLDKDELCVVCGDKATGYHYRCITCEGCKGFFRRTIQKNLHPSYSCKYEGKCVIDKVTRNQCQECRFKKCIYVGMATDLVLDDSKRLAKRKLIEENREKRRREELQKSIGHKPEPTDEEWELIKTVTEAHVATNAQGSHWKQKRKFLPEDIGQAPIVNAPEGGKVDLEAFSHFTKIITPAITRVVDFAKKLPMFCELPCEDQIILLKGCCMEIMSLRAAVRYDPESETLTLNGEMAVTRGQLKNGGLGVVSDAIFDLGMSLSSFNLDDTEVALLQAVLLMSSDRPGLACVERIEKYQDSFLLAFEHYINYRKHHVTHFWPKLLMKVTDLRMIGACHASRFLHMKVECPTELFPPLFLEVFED
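Read-out is fluorescence polarization (555 nm excitation, 632 nm emission) of a Texas Red SRC2 coactivator peptide; loss of signal reflects blocked binding to human TRb ligand-binding domain in the presence of 1 uM T3.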
TR SRC2 fluor cs: counter-screen for TRb-SRC2 inhibitors: fluorescence interference | 280,000 tested, 0.29% active | Potency, µM (titrated, usually from 106 µM), for the others: top-dose fluorescence change, negative = quenching | AID 1479 | TRb/SRC2 Texas Red total fluorescence interference; active means well fitted curve in either direction with a large enough effect; inconclusive means small, poorly fitted or top-dose-only effect; further: on the % scale 0 is the no-effect control and ±100 the full control effect
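Flags fluorescent or light-absorbing compounds by total fluorescence, S + 2P, at 555 nm excitation and 632 nm emission. Mixture: 20 nM Texas Red SRC2 peptide, 0.6 uM human TRb LBD, 1 uM T3, 5% DMSO; compound exposure 5 h at ambient temperature.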
ERG Ets-DNA blk: blocks human ERG Ets domain binding to DNA. fluorescence polarization, His-ERG Ets domain / labelled DNA. 370,000 tested, 0.028% active. P11308. Potency, µM (doses to about 76.9 µM), without a hit: at the top dose FP activity, negative = inhibition, hits mostly inhibitors; active means well fitted inhibition curve with a large enough effect in the polarisation, with a control signal flat; inconclusive means small, poorly fitted or top-dose-only effect, or effect the other way, or a change in a side signal; inactive means no such curve, though single readings can be large or run the other way; the % refers to the polarisation;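 further: polarization taken with two DNA probes labelled with fluorescein and Texas red; % of control where 0% means no effect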
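His-tagged ERG Ets domain (1 uM in the protein solution; 300mM KCl, 50mM Tris-HCl, 1mM EDTA, 1mM DTT, pH 7.5) received compound, then a probe mix of 5 nM fluorescein-DNA and 100nM Texas-615-DNA. Fluorescence polarization was read for both dyes.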
An asterisk follows results filed as active; ? = inconclusive; . = no result given; ! = not confirmed by another sample; [ ] = dose if it differs, or a comment. Potency means the concentration at half of the fitted maximal effect.

SMILES	TRb SRC2 PPI	TR SRC2 fluor cs	ERG Ets-DNA blk
CC(C)N1CC2=C(OC(N)=C(C#N)C2c2cccnc2)/C(=C/c2cccnc2)C1 (stereo not given)	44.7µM*	44.7µM*[fluorescent]	-22.9%
CCn1c(C)nc2cc(C(=O)NNC(=O)CCC3CCCCC3)ccc21	?	3.55µM*[quencher]	0.5%
Cc1cc(Cc2cc(C)cc(C(C)(C)C)c2O)c(O)c(C(C)(C)C)c1	0.8%[201 µM]	1.7%[201 µM]	.
CC(C)(C)C1CCC(O)CC1 (stereo not given)	-0.3%[201 µM]	-3.8%[201 µM]	.
Oc1ccc(NCc2ccccc2OCc2ccccc2)cc1	35.5µM*	50.1µM*![fluorescent]	?
O=C=NCCCCCCN=C=O	-0.9%[201 µM]	-3.8%[201 µM]	.
CCc1ccc(C(=O)c2cnc3ccc(F)cc3c2S(=O)(=O)c2ccccc2)cc1	-9.7%	25.1µM*[quencher]	-3.2%
Cc1ccc2oc(-c3cc(NC(=O)c4oc5ccccc5c4C)ccc3Cl)nc2c1	-8.8%	8.2%	-1.2%
COc1ccccc1CNS(=O)(=O)c1ccc2c(c1)CC(C)N2C(C)=O (stereo not given)	-2.6%	?	13.4%
CC(=O)Nc1ccc(S(=O)(=O)NC2=NCN(C)CN2)cc1	5.5%	0.6%	-6.0%
CC(=O)N[C@@H](CCC(=O)O)C(=O)O	7.9%	-3.2%	.
C[C@]12CC[C@@H]3c4ccc(O)cc4CC[C@H]3[C@H]1CC[C@H]2O	12.3%[201 µM]	1.4%[201 µM]	.
CSc1nc(N)nc(SCC(=O)Nc2ccc(Cl)cc2)c1C#N	7.3%	0.3%	-0.3%
CCN(CC)c1ccc2nc3c(=O)n(C)c(=O)n(C)c3nc2c1	-23.8%	22.4µM*[fluorescent]	?
Cc1ccccc1Nc1c(-c2cc(Br)ccc2F)nc2ccccn12	-3.6%	3.16µM*[quencher]	4.9%
CN1CC(O)C2=CC(=O)C(=O)C=C21 (stereo not given)	-23.7%	?	.
CCc1nn(-c2ccccc2)c2nc(-c3ccc(O)cc3)c3cc(OC)c(OC)cc3c12	-3.9%	4.8%	4.5%
Cc1cc(C)c(NC(=O)COC(=O)c2cccc3c2C(=O)c2ccccc2C3=O)c(C)c1	-2.6%	-2.6%	2.8%
COc1cc(OC)c(-c2cc(C(=O)NCc3ccc(F)cc3)c3c(-c4ccccc4)[nH]nc3n2)cc1OC	-27.1%	3.55µM*[quencher]	0.8%
CCCC/C=C\CCCCCCCCO	-1.6%[201 µM]	-2.6%[201 µM]	.
Cc1ccc(NC(=O)CCS(=O)(=O)c2ccc(Br)s2)cc1	.	.	8.7%
O=C1c2ccccc2C(=O)N1CC(O)COc1ccc(Cl)cc1 (stereo not given)	.	.	-0.9%
Cc1nc2cc(C)c(C)cc2s1	1.3%	-6.3%	-8.3%
CCCCCCCCCC(=O)OC	2.9%[201 µM]	-0.3%[201 µM]	.
CC(=O)N[C@@H](CC(=O)O)C(=O)O	-1.8%[53 µM]	-6.8%[53 µM]	28.2µM*
SMILES	TRb SRC2 PPI	TR SRC2 fluor cs	ERG Ets-DNA blk
CC1=C(/C=C/C(C)=C/C=C/C(C)=C\C(=O)O)C(C)(C)CCC1	22.4µM*!	28.2µM*![fluorescent]	3.1%
CCn1cc2nc(SCC(=O)Nc3ccc(OC)c(Cl)c3)n(Cc3ccc(OC)cc3)c(=O)c2n1	?	3.55µM*[quencher]	-6.8%
CCCCCCCCCCCCCCC(=O)OC	0.8%[201 µM]	-2.0%[201 µM]	.
Cc1ccc2nc(-c3ccc(NC(=O)COc4ccc(Br)cc4Br)cc3)sc2c1	-29.8%[53 µM]	0.316µM*[quencher]	3.9%
CSc1nc(N)nc(SCC(=O)Nc2cccc(F)c2)c1C#N	?	1.26µM*[quencher]	8.1%
CCOC(=O)NN1C(=O)c2ccccc2NC1c1ccc(N(C)C)cc1 (stereo not given)	-10.9%	112µM*[quencher]	-4.3%
CCCc1cc(=O)oc2cc(C)c3c(C)coc3c12	1.0%	-3.4%	.
CCOC(=O)c1c(NC(=O)/C=C/c2ccc(OCC)cc2)sc(C(C)=O)c1C	2.5%	-1.2%	-2.8%
O=S(=O)(Nc1cccc(-c2ccc(N3CCCCC3)nn2)c1)c1cccc(F)c1	-17.7%	?	0.0%
COc1ccc(CNC(=O)c2cnc3sc(N4CCOCC4)nn3c2=O)cc1	-8.9%	501µM*[quencher]	5.2%
Cc1ccc(NC(=O)CC(C)S(=O)(=O)c2ccc3c(c2)NC(=O)CO3)cc1Cl (stereo not given)	0.9%	1.3%	2.1%
O=C(O)/C=C/C(=O)Nc1ccc(OC(F)(F)F)cc1Br	31.6µM*	-8.3%	-11.6%
COC(=O)c1ccc(=O)c2nc3/c(=C/O)c(O)cc(=O)c3[nH]c12	?	25.1µM*[quencher]	-3.2%
O=C1[C@H]2[C@H]3[C@H](O)[C@H](O)C/C(=N/OC[C@@H](O)COCc4ccco4)[C@@H]3CC[C@@H]2C(=O)N1Cc1ccccc1	-1.6%[11.2 µM]	-2.3%[11.2 µM]	.
Cc1cc2ccccc2n1CCNC(=O)c1cccs1	1.7%	6.7%	31.6µM*
COCCCNC(=O)CCCn1c(=O)c2cccn2c2ccccc21	4.8%	-26.0%	5.1%
COc1ccc(/C=C(/C(=O)c2ccc(Cl)cc2Cl)n2cncn2)cc1	-0.3%	0.5%	-4.7%
Cc1ccc(/C=C/C(=O)Nc2ccc(S(=O)(=O)Nc3onc(C)c3C)cc2)cc1	.	.	28.2µM*
O=[N+]([O-])c1ccc(O)cc1C(F)(F)F	-8.7%[201 µM]	1.3%[201 µM]	.
CCOC(=O)NN1C(=O)c2ccccc2NC1c1ccccc1 (stereo not given)	5.6%	?	-10.8%
Cc1ccc2nc(-c3ccc(NC(=O)COc4c(C)ccc(C)c4C)cc3)sc2c1	0.7%	0.0%	0.9%
Cc1cccc(NC(=O)Cn2c(=O)n(CCc3ccccc3)c(=O)c3sc4ccccc4c32)c1	-8.0%	-0.1%	-2.7%
CN1[C@@H]2CC[C@@H]1CC(OC(=O)[C@H](CO)c1ccccc1)C2 (stereo not given in full)	-5.1%	-5.3%	.
c1ccc(B(c2ccccc2)c2ccccc2)cc1	2.5%[201 µM]	1.2%[201 µM]	.
Cn1c(=S)[nH]c(=O)c2ncc(=O)[nH]c21	9.3%	-1.9%	14.1µM*
SMILES	TRb SRC2 PPI	TR SRC2 fluor cs	ERG Ets-DNA blk
Cc1cccc(CNC(=O)Cc2ccc(NC(=O)N3CCCCc4ccccc43)cc2)c1	-1.9%	-0.3%	-18.9%
CCCCOC(=O)CC(CC(=O)OCCCC)(OC(C)=O)C(=O)OCCCC	2.4%[201 µM]	-2.0%[201 µM]	.
CCSc1ncc(Cl)c(C(=O)Nc2nc3ccc(S(C)(=O)=O)cc3s2)n1	-8.6%[53 µM]	35.5µM*[quencher]	6.0%
CC1=C(\C=C/C(C)=C/C=C\C(C)=C\C(=O)O)C(C)(C)CCC1	-7.1%	-0.7%	.
Cc1ccc(Nc2nc(N/N=C/c3c[nH]c4ccccc34)nc(N3CCOCC3)n2)cc1	-4.4%	631µM*[quencher]	-11.3%
CCCCC(CC)COC(=O)/C=C\C(=O)OCC(CC)CCCC (stereo not given)	3.4%[201 µM]	-6.3%[201 µM]	.
FC(F)(F)c1cccc(N2CCN(c3ncnc4c3nc3n4CCCC3)CC2)c1	-1.3%	6.0%	3.1%
Cc1ccc2ncc(C(=O)c3ccc(C)c(C)c3)c(S(=O)(=O)c3ccccc3)c2c1	-2.1%	6.7%	-4.6%
COC(=O)c1ccc(N)cc1O	-0.9%	-0.7%	-2.8%
